# A selection: hits, their analogues and other compounds. The true share with any hit is near 3.3%.
# AmpC inh detg: qHTS Inhibitors of AmpC Beta-Lactamase (assay with detergent). AmpC hydrolysis of nitrocefin, absorbance 480 nm, 0.01% Triton. Potency, µM (top dose mostly 114 µM), inactives show at the highest dose activity change, negative = inhibition, most hits filed as inhibitors. actives 0.041% (n = 370,000);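 also: 0% = no-compound wells and -100% = no-enzyme wells; nearly all actives have a fitted effect of over 25% in size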
# Target sequence (P00811 whole entry, looked up): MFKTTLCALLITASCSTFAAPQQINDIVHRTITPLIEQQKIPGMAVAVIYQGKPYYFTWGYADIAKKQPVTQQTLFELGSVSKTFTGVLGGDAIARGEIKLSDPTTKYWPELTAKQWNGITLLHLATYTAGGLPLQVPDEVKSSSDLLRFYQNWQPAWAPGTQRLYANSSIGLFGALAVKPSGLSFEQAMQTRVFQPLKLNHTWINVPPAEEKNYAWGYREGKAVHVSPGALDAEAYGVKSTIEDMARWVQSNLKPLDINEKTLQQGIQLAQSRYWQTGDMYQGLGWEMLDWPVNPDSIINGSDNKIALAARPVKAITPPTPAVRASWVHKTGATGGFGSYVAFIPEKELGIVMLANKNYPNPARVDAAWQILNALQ
#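 20 mM phosphate pH 7.0 + 0.01% (detergent screen) or 0.0001% Triton X-100; 5.3 nM AmpC reagent; cpd preinc 15 min RT; nitrocefin (800 uM stock) to start; A480 q20 s × 4 min; Activity was normalised to no-enzyme and no-compound control wells.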
# Sm TGR inh: qHTS Assay for the Inhibitors of Schistosoma Mansoni Peroxiredoxins; Potency, µM (top dose mostly 114 µM), for inactives: top-dose activity change, negative = inhibition, usual class: inhibitors; purified TGR, DTNB reduction, TNB absorbance 405 nm; actives 3% (n = 360,000); Schistosoma mansoni thioredoxin glutathione reductase (TGR), Q962Y6; also: nearly all actives have a fitted effect of over 60% in size
#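 First, TGR (20 nM dispensed) and NADPH were mixed with compound. Second, a 15 min room-temperature incubation followed. Third, further NADPH and then DTNB were added to start the reaction. Finally, TNB absorbance was monitored kinetically.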
# AmpC no deterg: qHTS Inhibitors of AmpC Beta-Lactamase (assay without detergent); P00811; actives 0.52% (n = 330,000); Potency, µM (doses to about 57.1 µM), inactives show at the top dose activity change, negative = inhibition, usual class: inhibitors; AmpC nitrocefin hydrolysis, absorbance 480 nm, 0.0001% Triton;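 also: plate controls were no compound for no effect and no enzyme for full effect; nearly all actives have a fitted effect of over 20% in size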
#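 AmpC (5.3 nM in the dispensed reagent) in 20 mM phosphate pH 7.0 with 0.01% (detergent screen) or 0.0001% Triton X-100 was preincubated with compounds for 15 min at room temperature. Nitrocefin was then added from an 800 uM solution, and hydrolysis was followed at 480 nm.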
# Numbers without * were called inactive; ? = inconclusive; . = no result given. Calls follow the shape of the dose curve; as a rule, active = well fitted curve in the direction sought with a large enough effect; inconclusive = small, poorly fitted or top-dose-only effect, or another doubt; inactive = no such curve, though single readings can be large; an effect the other way counts as inactive or inconclusive. Unless noted, % is scaled to controls: 0 for no effect and ±100 for the full control effect; potency is read from the fitted curve at half-maximal effect.
SMILES,AmpC inh detg,Sm TGR inh,AmpC no deterg
Cn1cc(C(=O)c2ccccc2)cc1-c1nc2ccccc2n1C,-3%,-8%,-16%
O=C(NC(=S)NCc1ccco1)c1ccccc1,2%,2%,-44%
Cc1ccc(S(=O)(=O)Nc2cc(C(C(=O)OC(C)C)C(=O)C(F)(F)F)c(O)c3ccccc23)c(C)c1 (stereo not drawn),-11%,-22%,-3%
O=C(Nc1ccc(Br)cc1)c1cc(S(=O)(=O)N2CCc3ccccc32)ccc1F,9%,-1%,.
COCCn1c(C)cc(C(=O)COC(=O)c2ccc(Cl)c(S(N)(=O)=O)c2)c1C,-20%,-1%,-20%
Cc1[nH]c2ccccc2c1Cc1nnc(SCC(=O)NCc2ccco2)o1,?,16µM*,-2%
COc1cc(-c2nnc(SCC(=O)Nc3cccc(C#N)c3)o2)cc(OC)c1OC,5%,-15%,.
COCCCNC(=O)CS(=O)(=O)Cc1nc(-c2cccc(OC)c2)oc1C,-15%,?,9%
Cc1ccccc1N1CCN(C(=O)c2ccccc2NC(=O)/C=C\C(=O)O)CC1,-15%,?,-14%
O=C(Nc1cccc(F)c1)/C(=C\c1cccnc1)NC(=O)c1ccco1,-1%,4%,-18%
Cc1c(NC(=O)Nc2c(Cl)cccc2Cl)c(=O)n(-c2ccccc2)n1C,-10%,1%,-5%
CCOC(=O)Nc1ccc(S(=O)(=O)Nc2cc(C)on2)cc1,0%,-13%,-15%
COc1cc(CNc2ccc(O)cc2)cc(Br)c1OCc1ccccc1F,-4%,-32%,-24%
CCOC(=O)c1ccc(N2CCN(c3cc(C)ccc3C)CC2)c(NC(=O)Nc2ccc(Cl)cc2)c1,7%,2%,.
O=C(O)c1ccc(N2C(=O)/C(=C/c3ccc(-c4ccc([N+](=O)[O-])cc4)o3)C=C2c2ccccc2)cc1,?,45µM*,-47%
O=C(O)c1ccc(-n2ncc3c2/C(=C/c2cccc([N+](=O)[O-])c2)CC3)cc1,?,-23%,-32%
Cc1c(NC(=O)c2cc(-c3cccc(O)c3)on2)c(=O)n(-c2ccccc2)n1C,-1%,-22%,.
CCOC(=O)c1c(C)oc2c1c(C=NCc1ccccn1)c(O)c1ccccc12,0%,?,21%
COc1ccc(CNc2nc(-c3ccc(OC)cc3)cc(C(F)(F)F)n2)cc1,13%,1%,.
COc1cccc(C(=O)N2CC(=O)Nc3ccc(C)cc3C2c2ccc(F)cc2)c1OC (stereo not drawn),-3%,-12%,.
Cc1ccc(-c2nc(CS(=O)CC(=O)N3CCC4(CC3)OCCO4)c(C)o2)cc1 (stereo not drawn),-13%,45µM*,15%
C#CCOc1ccc(C2C3=C(CC(C)(C)CC3=O)N(CC(=O)O)C3=C2C(=O)CC(C)(C)C3)cc1OC,1%,35µM*,50%
CN(O)/C=N/C(=S)Nc1ccc(Cl)cc1Cl,1%,0.56µM*,-22%
Cc1ccc(-c2noc(CCC(=O)Nc3ccc(F)cc3Cl)n2)cc1,10%,-3%,.
COc1ccc(CCNc2oc(/C=C/c3ccc(OC)c(OC)c3)nc2C#N)cc1,3%,2%,.
SMILES,AmpC inh detg,Sm TGR inh,AmpC no deterg
COc1ccccc1N1C(=O)CC(N2CCN(c3ccc(F)cc3)CC2)C1=O (stereo not drawn),?,45µM*,28%
Cc1csc2ncc(C(=O)NCc3ccco3)c(=O)n12,-12%,45µM*,-21%
Cc1ccc(C)c(S(=O)(=O)Nc2ccc(O)c3ccccc23)c1,3%,22µM*,-36%
COc1ccc(NC(=O)/C(Cl)=C(/Cl)S(=O)Cc2ccccc2Cl)cn1 (stereo not drawn),0%,0.089µM*,-30%
Cc1[nH]c2ccc(OCc3ccccc3)cc2c1CCN,0%,25%,-2%
COc1ccc(NC(=O)c2c(NCc3ccc(OC)c(OC)c3OC)sc3c2CCC3)c(OC)c1,1%,40µM*,.
O=c1c2ccccc2nc(-c2ccc(Cl)cc2)n1CCCCOc1ccc(F)cc1,12%,-3%,.
Cc1cccn2c(=O)c3cc(C(=O)NC4CCCCC4)c(=N)n(Cc4ccccc4)c3nc12,1%,2.8µM*,-56%
O=c1c2ccccc2sn1-c1cc(S(=O)(=O)N2CCOCC2)ccc1N1CCCC1,8%,?,110%
Cc1ccc(-c2noc(-c3cccnc3NCc3ccco3)n2)cc1,-1%,-2%,.
Cc1ncc(CO)c2c1Oc1nc(-c3ccc(F)cc3)nc(SCC(=O)N3CCCCC3)c1C2,13%,-7%,.
COc1ccc(C2=NN(C(N)=S)C(c3ccco3)C2)cc1 (stereo not drawn),8%,8.9µM*,-30%
O=C(c1ccc(CS(=O)Cc2ccccc2Cl)o1)N1CCN(c2ccccn2)CC1 (stereo not drawn),-6%,?,61%
CCC(=O)c1cc(-c2nc3ccccc3n2C)n(C)c1,2%,-7%,?
COc1cccc(NC(=O)CN(C)C(C)C(=O)N2CCCCC2)c1 (stereo not drawn),.,.,-3%

# Compound activity: PubChem, National Center for Advancing Translational Sciences (NCATS)
